# Source: PubChem BioAssay (Tox21)
# Inconclusive results are not listed. Unmarked numbers belong to inactive results. Active and inactive are the calls of the source. The call rests on the fitted dose curve.
# Test: qHTS assay to identify small molecule antagonists of the estrogen receptor alpha (ER-alpha) signaling pathway using the BG1 cell line (AID 743080);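 further: BG1 cells stimulated with 17beta-estradiol alongside compound; nearly all actives have a fitted effect of over 25% in size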
# Conditions: BG1Luc4E2 ERE-luciferase antagonist mode, luminescence; series mostly up to 70.3 µM; activity change, negative = inhibition: at the top concentration
# From the text: National Center for Advancing Translational Sciences [NCATS]
# NIH Chemical Genomics Center [NCGC]
# U.S. Environmental Protection Agency [EPA]
# National Institutes of Environmental Health Sciences [NIEHS]
# National Toxicology Program [NTP]
# U.S. Food and Drug Administration [FDA]
# Estrogen receptor (ER), a nuclear hormone receptor, plays an important role in development, metabolic homeostasis and reproduction. Endocrine disrupting chemicals (EDCs) and their interactions with steroid hormone receptors like ER causes disruption of normal endocrine function. Therefore, it is important to understand the effect of environmental chemicals on the ER signaling pathway. To identify ER antagonists, BG1-Luc-4E2 cell line (provided by Dr. Michael Denison from University of California) has been used to screen the Tox21 10K compound library. BG1Luc4E2 cell line endogenously expresses full-length ER-alpha and is stably transfected with a plasmid containing four estrogen responsive elements (ERE) upstream of a luciferase reporter gene.
# Tox21 Assay Protocol Summary:
# BG1-Luc-4E2 cells were cultured in phenol red free assay medium containing 10% charcoal stripped FBS for 5 days before the assay was performed. The cells were dispensed at 4,000 cells/4 uL of assay medium per well into white wall/solid-bottom 1536-well plates using a Multidrop Combi (ThermoFisher Scientific, Waltham, MA) dispenser. The assay plates were incubated at a 37C and 5% CO2 for 24 h, and then 23 nL of compounds dissolved in DMSO, positive controls or DMSO only was transferred to the assay plate using a Pintool station (Kalypsys, San Diego, CA), followed by addition of 1 uL of 17beta-estradiol in assay medium using a Flying Reagent Dispenser (Aurora Discovery, San Diego, CA). After the plates were incubated at 37 C and 5% CO2 for 21.5 h, 1 uL of CellTiter-Fluor reagent (Promega, Madison, WI) of measuring cytotoxicity was added using Flying Reagent Dispenser (FRD) to each well. The assay plates were incubated at 37 C and 5% CO2 for additional 30 min and the fluorescence intensity was quantified by a ViewLux plate reader (PerkinElmer, Shelton, CT). For measuring luciferase reporter gene activity, 4 uL of ONE-Glo reagent (Promega) was added to each plate using an FRD and luminescence was quantified by a ViewLux plate reader after 30 min incubation at room temperature.
# On the % scale 0 is the no-effect control and ±100 the full control effect.
Compound,"activity change, negative = inhibition",outcome
CCCCCC1Nc2cc(C(F)(F)F)c(S(N)(=O)=O)cc2S(=O)(=O)N1 (stereo not given),10.7%,
CCCCOC(=O)C(C)OC(=O)CCC (stereo not given),6.58%,
C[C@H](CCC(=O)O)[C@H]1CC[C@H]2[C@@H]3[C@H](O)C[C@@H]4C[C@H](O)CC[C@]4(C)[C@H]3C[C@H](O)[C@]12C,,inactive
Cc1nc([N+](=O)[O-])cn1-c1ccc([N+](=O)[O-])cc1,7.25%,
Nc1ccc(S(=O)(=O)Nc2ccccn2)cc1,11.8% [at 32.5 µM],
CC(Cl)COP(=O)(OCC(C)Cl)OCC(C)Cl (stereo not given),-5.81%,
O=S1(=O)CCCC1,2.3% [at 95 µM],
Cc1cc(O)c2c(c1)C(=O)c1cccc(O)c1C2=O,0%,
O=P(O)(O)OCC(O)CO (stereo not given),1.54%,
CCOC(=O)CC#N,5.69%,
CCC1COC(=O)O1 (stereo not given),1.34%,
Nc1ccc(S(=O)(=O)NC(=O)c2ccccc2)cc1,10.6% [at 32.5 µM],
COCC(=O)Nc1c(I)c(C(=O)NCC(O)CO)c(I)c(C(=O)N(C)CC(O)CO)c1I (stereo not given),9.91% [at 32.5 µM],
O=CN1CCOCC1,-5.67%,
O=C1OC(=O)c2cc(Oc3ccc4c(c3)C(=O)OC4=O)ccc21,11%,
NC(=O)NNC(N)=O,6.85%,
CCOC(=O)C(C)(C)C,-3.35% [at 95 µM],
CC(C)(c1ccc(Oc2ccc3c(c2)C(=O)OC3=O)cc1)c1ccc(Oc2ccc3c(c2)C(=O)OC3=O)cc1,1.96%,
CCNC(=O)NCCCOc1cccc(CN2CCCCC2)c1,-0.0632%,
CC(C)(CO)[C@@H](O)C(=O)NCCCO,14.5%,

Compound,"activity change, negative = inhibition",outcome
FC(F)(F)/C(=N\OCC1OCCO1)c1ccc(Cl)cc1,1.85%,
CCCO,2.03%,
CNC(=O)C(c1ccccc1)c1ccccc1,-6.47%,
CCC(=O)c1ccc(O)cc1,0.872%,
O=C1CC[C@H](C(=O)N2CCCCC2)N1,1.7%,
C[Si]1(C)N[Si](C)(C)N[Si](C)(C)N1,5.18%,
COC(OC)C(C)c1ccccc1 (stereo not given),-2.7%,
CN[C@@H]1[C@H](O)[C@H](NC)[C@H]2O[C@@]3(O)C(=O)C[C@@H](C)O[C@H]3O[C@@H]2[C@H]1O,0% [at 32.5 µM],
CC(CC(=O)O)CC(C)(C)C (stereo not given),6.94%,
Cc1ccccc1C,-18.1% [at 95 µM],
CCN1CN(CC)CN(CC)C1,-6.65%,
O=S(=O)(O)CCO,9.97% [at 95 µM],
CCCOC(=O)CCCCC(=O)OCCC,6.87%,
O=C(O)c1c(Cl)ccc(Cl)c1Cl,-1.12%,
CCN(CCC#N)c1ccccc1,1.51%,
Cc1oc(=O)oc1CN1CCN(c2cc3c(cc2F)c(=O)c(C(=O)O)c2n3C(C)S2)CC1 (stereo not given),0%,
NCCc1ccn[nH]1,0% [at 32.5 µM],
Cc1cc(C)cc([N+](=O)[O-])c1,-9.62% [at 95 µM],
CCCCCCCC/C=C\CCCCCCCC(=O)OC[C@@H](O)[C@H]1OC[C@H](O)[C@H]1O,,inactive
C1=C\CC/C=C\CC/1,3.97% [at 95 µM],
